ELG1 DNA repair: inhibitors of ELG1-dependent DNA repair in HEK293T cells; actives 2.3% (n = 330,000); HEK293T ELG1-luciferase reporter, luminescence, 16 h; DNA damage induced by 5-fluorouridine; Potency, µM (series often up to 46.1 µM), without a hit: top-dose activity change, negative = inhibition, hits mostly inhibitors; note: % is set by controls: 0 for no effect and ±100 for the full control effect; nearly all actives have a fitted effect of over 55% in size
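DMSO vehicle served as the neutral condition. Each well held 2,000 cells given 5-fluorouridine plus compound; after 16 hr at 37 °C/5% CO2, ONE-Glo was added and luciferase measured 30 min later.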
SMN2 splice up: increases expression of the SMN2 splice variant; actives 2.8% (n = 210,000); AID 1458; Potency, µM (highest dose often 46.1 µM), for inactives: at the highest dose activity change, positive = activation, hits mostly activators; HEK293 SMN2-luciferase splicing reporter, luminescence, 30-36 h; note: % of control where 0% means no effect; nearly all actives have a fitted effect of over 55% in size
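HEK293 cells carry an SMN2 […]–luciferase reporter in which exon 7 inclusion puts luciferase in frame. Cells were plated 10-12 h before compound addition, then incubated 30-36 h at 37C. ONE-Glo luminescence was read; sodium butyrate at 4.5 mM final served as control.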
Rab9 promoter act: activators of Rab9 promoter; Huh7 Rab9 promoter-luciferase reporter, luminescence, 24 h; Potency, µM (titrated, usually from 9.22 µM), inactives show at the top dose activation, negative = inhibition, actives largely listed as activators; actives 2.8% (n = 320,000); AID 485297; note: % of control where 0% means no effect; nearly all actives have a fitted effect of over 60% in size
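Huh7 cells stably carrying Rab9 promoter–luciferase reporter, plated 1500 cells/well, compound added after 2 h and incubated 24 h at 37 °C; luciferase luminescence then read after 10 min with detection reagent.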
FLuc modulator: firefly luciferase modulation, counter-screen for miR-21 project; P08659; purified FLuc, Km substrates, luminescence inhibition; Potency, µM (series often up to 57.5 µM), for inactives: at the top dose activity change, negative = inhibition, most hits filed as inhibitors; actives 6.9% (n = 360,000); AID 588342;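 note: plate controls were vehicle for no effect and reference inhibitor for full effect; nearly all actives have a fitted effect of over 55% in size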
Target sequence (P08659 whole entry, looked up): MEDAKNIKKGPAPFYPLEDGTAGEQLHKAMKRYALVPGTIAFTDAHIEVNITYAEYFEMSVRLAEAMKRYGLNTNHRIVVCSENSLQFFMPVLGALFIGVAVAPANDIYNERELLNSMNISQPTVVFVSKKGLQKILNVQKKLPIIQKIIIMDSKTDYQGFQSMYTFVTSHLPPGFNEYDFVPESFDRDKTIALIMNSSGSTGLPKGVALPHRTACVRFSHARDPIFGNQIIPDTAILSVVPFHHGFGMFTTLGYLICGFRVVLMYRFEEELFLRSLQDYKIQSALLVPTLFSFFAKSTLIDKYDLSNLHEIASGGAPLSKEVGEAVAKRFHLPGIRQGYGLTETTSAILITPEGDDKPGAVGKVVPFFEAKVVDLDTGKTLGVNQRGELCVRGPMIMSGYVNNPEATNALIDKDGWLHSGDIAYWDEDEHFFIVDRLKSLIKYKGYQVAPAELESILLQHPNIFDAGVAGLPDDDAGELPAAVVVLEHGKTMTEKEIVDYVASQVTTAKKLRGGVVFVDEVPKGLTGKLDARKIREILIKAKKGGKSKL
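Purified P. pyralis luciferase (10nM final) with 10uM D-luciferin and 10uM ATP (Km levels) in 50mM Tris acetate pH 7.5, 10mM Mg acetate, 0.01% Tween-20, 0.05% BSA; qHTS 6-point titration, ~60 µM downward; luminescence read.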
NPC1 promoter act: NPC1 promoter activation. Huh7 NPC1 promoter luciferase reporter, 24 h. Potency, µM (titrated, usually from 9.22 µM), for inactives: at the highest dose activation, hits mostly activators. actives 2.4% (n = 320,000). AID 485313; note: % of control where 0% means no effect; nearly all actives have a fitted effect of over 60% in size
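In 1536-well qHTS, Huh7 cells harboring an NPC1 promoter–luciferase construct received compound for 24 h; activation was quantified by luminescence following luciferase reagent addition.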
ELG1 genotox: genotoxicity induction in ELG1-luciferase HEK293T cells; HEK293T ELG1-luciferase reporter, luminescence, 16 h; Potency, µM (series often up to 46 µM), inactives show top-dose activity change, positive = activation, hits mostly activators; actives 1.3% (n = 330,000); AID 504466; note: % of control where 0% means no effect; nearly all actives have a fitted effect of over 60% in size
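After overnight (16 hr) compound treatment at 37 °C, ELG1-luciferase HEK293T cells were lysed with ONE-Glo; luminescence quantified 30 min later at room temperature.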
* hit, by the source's call; ? = inconclusive; · = not tested or not shown. In the library only some 9.2% were active in any assay of this set; here they are far more common. Calls come from the whole dose curve; as a rule, active = well fitted curve in the direction sought with a large enough effect; inconclusive = small, poorly fitted or top-dose-only effect, or another doubt; inactive = no such curve, though single readings can be large; an effect the other way counts as inactive or inconclusive. Potency is the fitted concentration of half-maximal effect.

SMILES | ELG1 DNA repair | SMN2 splice up | Rab9 promoter act | FLuc modulator | NPC1 promoter act | ELG1 genotox
O=C(Nc1ccccc1O)c1ccc(Cl)cc1 | ? | -13% | ? | 27µM* | 3.2µM* | ?
CC1CN(C(=O)c2cccc(COc3ccccc3Cl)c2)CC(C)O1 (stereo not drawn) | ? | 11µM* | ? | 15µM* | 3.5µM* | ?
OC1(c2ccc(F)cc2)CSC(=Nc2cccnc2)N1Cc1ccco1 (stereo not drawn) | 23µM* | -8% | -2% | -2% | -2% | -6%
CCCCN(C(C)=O)c1c(N)n(CCC)c(=O)n(CC(=O)Nc2cc(Cl)cc(Cl)c2)c1=O | 3% | 22% | 0% | -5% | -4% | 4%
Cc1cc(=O)oc2cc(OCC(=O)N3CCN(c4ccccc4)CC3)c(Cl)cc12 | -2% | · | 2% | 19µM* | -1% | 0%
Cc1cc(C)cc(NS(=O)(=O)c2ccc3[nH]cc(C(=O)NCc4ccco4)c(=O)c3c2)c1 | 10µM* | -58% | -5% | 4% | 2% | -34%
O=C(N/N=C/c1cccnc1)c1cc(O)c(O)c(O)c1 | 16% | · | 5% | -19% | 0% | 1%
COc1ccc2c(Cl)c(C(=O)NN)sc2c1 | -2% | -20% | -1% | ? | 1% | -5%
COC(=O)c1cccc(NC(=O)Cc2coc3cc(OC)ccc23)c1 | ? | -41% | ? | 17µM* | 21% | 0%
COc1ccc(Cl)cc1C(=O)Nc1ccc2c(c1)OCO2 | ? | 15% | ? | 24µM* | ? | ?
Cc1ccnc(NC(=S)NC(=O)c2cccs2)c1 | ? | 6.3µM* | 0.79µM* | 4.3µM* | 1.6µM* | 2.1µM*
COc1ccccc1Nc1nc2c(s1)CCC2 | ? | -16% | 27% | 15µM* | 28% | 16%
COc1ccc(OC)c(CNC(=O)C2CCN(S(=O)(=O)c3ccc4[nH]c(=O)oc4c3)CC2)c1 | · | · | · | -13% | · | ·
COc1ccc(S(=O)(=O)Nc2cc3c(cc2N2CCOCC2)n(C)c(=O)n3C)cc1 | · | 8% | · | 7% | · | ·
COc1cccc(/C(C)=N/N=C(\C)c2cccc(OC)c2)c1 | ? | · | 3.2µM* | 6.7µM* | ? | ?
CC(C)(C)n1ncc2c(=O)n(Cc3cccc(C#N)c3)cnc21 | · | · | · | 3% | · | ·
Cc1cccc(N(C)C(=O)c2cc3cc4ccc(C)cc4nc3o2)c1 | ? | 8.9µM* | 13% | 15µM* | -3% | 21µM*
COc1ccc(-n2nc(C(=O)NCC(=O)N3CCCCCC3)c3ccccc3c2=O)cc1OC | -2% | · | 2% | 6.7µM* | 12% | -5%
C/C(=N\NC(=O)c1ccccc1)c1ccccc1Br | ? | ? | ? | 15µM* | ? | ?
Cc1ccc(NC(=O)c2sc3nc(C)cc(C)c3c2N)cc1 | ? | · | 0.56µM* | 1.2µM* | 0.56µM* | ?
C[C@H](NC(=O)c1nc[nH]c1C(=O)NC1CCNCC1)C(=O)OCc1ccccc1 | 27% | · | · | · | · | 3%
O=C(OCc1ccc(Cl)cc1Cl)c1cccnc1Cl | -1% | -7% | -5% | -10% | -2% | -2%
O=C(NCCC1=CCCCC1)NC12CC3CC(CC(C3)C1)C2 | ? | -12% | 0.89µM* | 3.4µM* | 0.63µM* | ?
O=C(Cc1ccc(Br)cc1)N1CCCC1 | 10% | · | 4% | 1% | -4% | 8%
O=C(Nc1ccc(OC(F)(F)F)cc1)C1=NCCN1 | ? | 2% | 2% | 6.7µM* | ? | 10%
Cn1c(=O)[nH]c(=O)c2c1nc(N1CCCCC1)n2CCCSc1nc2ccccc2s1 | 21µM* | -23% | 1% | 10% | -12% | -4%
